Laboratory results: PubChem BioAssay (NCATS)
“And” between values parts separate entries of the source, which are not always exact repeats. Equal values may be shown once. Inconclusive results are not listed. The source made the active and inactive calls. Unless noted, calls come from the whole dose curve; as a rule, active = well fitted curve in the direction sought with a large enough effect; inconclusive = small, poorly fitted or top-dose-only effect, or another doubt; inactive = no such curve, though single readings can be large; an effect the other way counts as inactive or inconclusive.

Key:
[1] = qHTS Assay for Identification of Small Molecule Antagonists for Thrombopoietin (TPO) Signaling Pathway (AID 918); conditions: TPO-dependent cell signaling reporter, antagonist mode; note: potency is the fitted concentration of half-maximal effect; nearly all actives have a fitted effect of over 60% in size
In short: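 Murine Ba/F3 cells expressing human TPO receptor and a Glycoprotein IIb promoter-luciferase reporter, IL-3-starved overnight, treated with compound plus TPO at EC50 (26 pM final). After 24 h at 37 C, luminescence read to detect inhibitors.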

[2] = target: Muscarinic acetylcholine receptor M1 (Rattus norvegicus) (UniProt P08482); experiment: qHTS Assay for Antagonists of Acetylcholine Muscarinic M1 Receptor: Kinetic Measurement of Intracellular Calcium Response (AID 943); conditions: M1-expressing cells, kinetic intracellular calcium fluorescence; series mostly up to 35.3 µM; note: potency is the fitted concentration of half-maximal effect; nearly all actives have a fitted effect of over 75% in size
Muscarinic acetylcholine receptor M1 (Rattus norvegicus), sequence (P08482 whole entry, looked up): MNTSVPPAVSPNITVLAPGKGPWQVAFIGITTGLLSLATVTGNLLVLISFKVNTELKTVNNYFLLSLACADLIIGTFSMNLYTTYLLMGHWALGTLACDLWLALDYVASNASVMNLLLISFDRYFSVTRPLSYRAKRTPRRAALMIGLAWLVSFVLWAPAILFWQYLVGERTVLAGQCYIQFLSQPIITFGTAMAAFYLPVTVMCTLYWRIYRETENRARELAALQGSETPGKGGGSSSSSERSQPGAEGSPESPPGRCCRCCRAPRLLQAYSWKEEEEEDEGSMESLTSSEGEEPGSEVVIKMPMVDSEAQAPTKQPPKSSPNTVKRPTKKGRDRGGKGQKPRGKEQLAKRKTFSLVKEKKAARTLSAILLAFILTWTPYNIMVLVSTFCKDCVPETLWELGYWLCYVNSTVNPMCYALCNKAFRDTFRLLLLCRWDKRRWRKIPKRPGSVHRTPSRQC
In short: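 CHO cells expressing rat M1 receptor, Fluo-4 loaded, preincubated 10 min with compound, then stimulated with EC80 carbachol (100 nM final). Kinetic calcium fluorescence over 4 min; response taken as peak over basal signal.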

[3] = target: Muscarinic acetylcholine receptor M1 (Rattus norvegicus) (UniProt P08482); experiment: qHTS Assay for Antagonists of Acetylcholine Muscarinic M1 Receptor: Measurement of IP-One Response (AID 944); conditions: CHO-M1 cells, IP-One HTRF, antagonist mode; series mostly up to 46.1 µM; note: potency is the fitted concentration of half-maximal effect; nearly all actives have a fitted effect of over 75% in size
In short: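 CHO cells stably expressing rat M1, pretreated 10 min with compound, then stimulated 30 min with carbachol at EC80 (200 nM) in LiCl-containing buffer pH 7.4; IP1 accumulation read by HTRF competition (665/620 nm).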

[4] = target: Pyruvate kinase PKM (Homo sapiens) (UniProt P14618); experiment: qHTS Assay for Activators of Human Muscle Pyruvate Kinase (AID 954; active = well fitted curve in the direction sought with a large enough effect, not every such curve was filed as active;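 note: 0% = uninhibited enzyme and -100% = no enzyme or full thiadiazolimine inhibition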); conditions: purified human muscle pyruvate kinase, luciferase-coupled luminescence, 1 h; series mostly up to 57.5 µM
Pyruvate kinase PKM (Homo sapiens), sequence (P14618 whole entry, looked up): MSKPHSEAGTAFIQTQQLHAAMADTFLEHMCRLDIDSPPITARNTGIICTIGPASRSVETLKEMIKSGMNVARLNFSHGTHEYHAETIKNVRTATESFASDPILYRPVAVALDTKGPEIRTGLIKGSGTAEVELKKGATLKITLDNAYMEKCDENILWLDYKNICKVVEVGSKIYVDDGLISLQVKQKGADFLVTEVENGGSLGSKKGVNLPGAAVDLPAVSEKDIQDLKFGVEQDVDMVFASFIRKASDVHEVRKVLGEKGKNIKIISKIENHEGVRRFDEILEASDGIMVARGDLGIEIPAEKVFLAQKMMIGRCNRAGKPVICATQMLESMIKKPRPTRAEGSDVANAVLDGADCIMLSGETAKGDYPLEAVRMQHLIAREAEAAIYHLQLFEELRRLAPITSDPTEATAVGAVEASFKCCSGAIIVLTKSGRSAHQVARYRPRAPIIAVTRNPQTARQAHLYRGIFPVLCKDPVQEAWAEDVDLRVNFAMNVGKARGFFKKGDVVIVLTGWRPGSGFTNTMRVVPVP
In short: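 Purified human PKM2 (0.1 nM) with 0.5 mM PEP (Km) and 0.1 mM ADP in 50 mM imidazole pH 7.2, KCl, MgCl2, 1 h at room temperature; ATP formed read by coupled luciferase luminescence. Normalized to no-enzyme/110 uM thiadiazolimine inhibition; 0.3 nM enzyme column for activation.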

[5] = qHTS Assay for Identification of Small Molecule Agonists for Thrombopoietin (TPO) Signaling Pathway (AID 917); conditions: TPO signaling pathway reporter cells, agonist qHTS, stimulated with TPO at its EC50; series mostly up to 38.5 µM; note: % is set by controls: 0 for no effect and ±100 for the full control effect
In short: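 We measured Glycoprotein IIb promoter–luciferase output in IL-3-starved Ba/F3 murine cells expressing the human TPO receptor after 24 hrs at 37 C with compounds and 26 pM TPO.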

[6] = qHTS Assay for Identification of Small Molecule Agonists for Hypoxia Response Element Signaling Pathway (AID 914; active = well fitted activation curve with a large enough effect in the signal ratio, with a control signal flat, not every such curve was filed as active; the % refers to the signal ratio; note: % of control where 0% means no effect); conditions: ME-180 (cervical carcinoma) HRE-bla reporter, beta-lactamase ratio, CoCl2, 17 h; active compounds read high
In short: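 HRE-bla ME-180 cells with beta-lactamase reporter under hypoxia response element, compounds with EC50 CoCl2 for 17 hours at 37 C. CCF4 substrate, 460nm/530nm emission ratio gave %Activity; AC50 from titration series.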

[7] = Cell Viability - LYMP2-001 (AID 921); conditions: LYMP2-001 lymphoblastoid cell viability; series mostly up to 92.2 µM;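 note: 0% = DMSO only and full inhibition = tetraoctylammonium bromide control wells; nearly all actives have a fitted effect of over 70% in size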
In short: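 qHTS, 1536-well; lymphoblastoid cells, 24 hr compound, 37 C; ATP by CellTiter-Glo, 30 min RT; luminescence; Hill-fit AC50.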

[8] = Confirmation and Secondary Assay for Modulators of Hemoglobin Beta Chain Splicing at IVS2 705 locus (AID 930); conditions: HeLa EGFP-705 splicing reporter, GFP fluorescence, 48 h; series mostly up to 46.1 µM;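 note: HeLa cells stably expressing the EGFP-705 splicing reporter; GFP fluorescence per well restored by corrected splicing of the IVS2-705 intron in EGFP; % of control where 0% means no effect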
In short: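 HeLa cells stably carrying EGFP interrupted by mutant beta-globin intron 2 (IVS2-705) treated 2 days at 37C with compound; 500 nM antisense PNA as control. Correct splicing read as total peak GFP intensity per well by laser-scanning cytometry.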

[9] = MultiTox-Fluor Cytotoxicity Assay - LYMP1-001 - Dead Cells (AID 946); conditions: LYMP1-001 lymphoblastoid cells, dead-cell protease fluorescence; series mostly up to 92.2 µM;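 note: 0% = DMSO and 100% = tetraoctylammonium bromide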
In short: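 LYMP1-001 lymphoblastoid cells (2500/well) treated 16 h at 37 C. Dead-cell protease cleavage of bis-AAF-R110 read at Ex/Em 485/520. Normalized to DMSO and 15 uM tetraoctylammonium bromide; AC50 from Hill fits.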

[10] = MultiTox-Fluor Cytotoxicity Assay - LYMP1-001 - Live Cells (AID 947); conditions: LYMP1-001 lymphoblastoid cells, live-cell protease fluorescence viability; series mostly up to 92.2 µM;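 note: 0% = DMSO only and full inhibition = tetraoctylammonium bromide control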
[11] = Cell Viability - LYMP1-002 - Assay at 16 hr (AID 948); conditions: LYMP1-002 lymphoblastoid cell viability; series mostly up to 92.2 µM;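 note: 0% = DMSO alone and full effect = 92 µM tetraoctylammonium bromide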
In short: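 Acute cytotoxicity is scored as a concentration-dependent fall in intracellular ATP in a human lymphoblastoid line (LYMP1-002) after 16 hr compound exposure at 37 C, measured by luciferase luminescence.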

[12] = MultiTox-Fluor Cytotoxicity Assay - LYMP1-002 - Live Cells (AID 955); conditions: LYMP1-002 lymphoblastoid live-cell protease fluorescence viability; series mostly up to 46.1 µM; note: % is set by controls: 0 for no effect and ±100 for the full control effect
In short: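 Human lymphoblastoid LYMP1-002 cells, 2500/well, treated 16 h at 37 C in complete medium. Live-cell protease activity via GF-AFC fluorescence (Ex/Em 405/510) after 60 min reagent incubation; AC50 from Hill fits.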

[13] = MultiTox-Fluor Cytotoxicity Assay - LYMP1-002 - Dead Cells (AID 960); conditions: LYMP1-002 lymphoblastoid cells, dead-cell protease fluorescence; series mostly up to 46.1 µM;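 note: 0% = DMSO and 100% = tetraoctylammonium bromide; nearly all actives have a fitted effect of over 60% in size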
In short: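 Human lymphoblastoid LYMP1-002 cells, 2500/well, treated 16 h at 37 C; dead-cell protease cleavage of bis-AAF-R110 read by fluorescence (485/520); normalized to DMSO and 15 uM tetraoctylammonium bromide; AC50 from Hill fit.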

[14] = MultiTox-Fluor Cytotoxicity Assay - LYMP1-003 - Dead Cells (AID 961); conditions: LYMP1-003 lymphoblastoid cells, dead-cell protease fluorescence; series mostly up to 92.2 µM;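 note: 0% = DMSO and 100% = tetraoctylammonium bromide; nearly all actives have a fitted effect of over 70% in size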
In short: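 LYMP1-003 human lymphoblastoid cells (2500/well) exposed to compound 16 h at 37 C in complete medium; dead-cell protease read with bis-AAF-R110 fluorescence (Ex/Em 485/520) after 60 min at room temperature. Normalized to DMSO and 15 uM tetraoctylammonium bromide; AC50 from Hill fit.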

[15] = MultiTox-Fluor Cytotoxicity Assay - LYMP1-003 - Live Cells (AID 962); conditions: LYMP1-003 lymphoblastoid cells, MultiTox-Fluor live-cell protease fluorescence; series mostly up to 92.2 µM;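 note: 0% = DMSO only and full loss = 92 µM tetraoctylammonium bromide; cytotoxic hits lower the live-cell protease signal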
In short: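 LYMP1-003 lymphoblastoid cells, 2500/well in complete medium, treated 16 h at 37 C; live-cell protease cleavage of GF-AFC read by fluorescence (Ex/Em 405/510) after 60 min reagent; AC50 from Hill fits of concentration-response.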

[16] = Cell Viability - LYMP1-003 - Assay at 24 hr (AID 963); conditions: LYMP1-003 lymphoblastoid cell viability; series mostly up to 92.2 µM;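 note: plate controls were DMSO only for no effect and tetraoctylammonium bromide positive control for full effect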
In short: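 Human lymphoblastoid LYMP1-003 cells, 2500/well, treated 24 h at 37 C in complete medium. Viability read as intracellular ATP by CellTiter-Glo luminescence after 30 min at room temperature; AC50 from Hill-equation fits of qHTS concentration-response.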

[17] = Cell Viability - LYMP1-003 - Assay at 40 hr (AID 964); conditions: LYMP1-003 lymphoblastoid viability; series mostly up to 92.2 µM; note: % is set by controls: 0 for no effect and ±100 for the full control effect; nearly all actives have a fitted effect of over 60% in size
In short: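 LYMP1-003 human lymphoblastoid cells, 2500/well, preincubated 5 h at 37 C, then treated with compound for 40 h at 37 C. Intracellular ATP read by CellTiter-Glo luminescence after 30 min at room temperature; AC50 from Hill-equation fits.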

[18] = target: Pyruvate kinase (Leishmania mexicana) (UniProt Q27686); experiment: qHTS Validation Assay for Inhibitors of Leishmania Mexicana Pyruvate Kinase (AID 945);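 note: 0% = DMSO only neutral control wells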; conditions: purified L. mexicana pyruvate kinase, enzyme activity, E451W mutant enzyme; series mostly up to 57.5 µM
Pyruvate kinase (Leishmania mexicana), sequence (Q27686 2-499 E452W): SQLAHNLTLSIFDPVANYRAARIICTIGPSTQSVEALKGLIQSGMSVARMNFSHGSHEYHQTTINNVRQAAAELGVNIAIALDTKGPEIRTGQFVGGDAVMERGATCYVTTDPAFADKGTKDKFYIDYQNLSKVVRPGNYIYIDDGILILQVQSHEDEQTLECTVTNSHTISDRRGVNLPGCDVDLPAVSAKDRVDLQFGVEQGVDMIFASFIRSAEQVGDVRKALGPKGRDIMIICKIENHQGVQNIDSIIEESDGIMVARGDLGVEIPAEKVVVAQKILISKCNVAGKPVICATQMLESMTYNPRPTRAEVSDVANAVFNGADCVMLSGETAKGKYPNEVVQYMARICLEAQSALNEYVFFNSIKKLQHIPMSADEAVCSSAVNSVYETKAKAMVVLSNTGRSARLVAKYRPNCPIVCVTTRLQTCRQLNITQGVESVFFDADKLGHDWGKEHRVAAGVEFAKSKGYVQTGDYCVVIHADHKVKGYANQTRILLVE
In short: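 Eight-point qHTS titrations in triplicate, data normalized to DMSO neutral control. Reaction: 0.2 nM LmPYK E451W mutant, 0.5 mM PEP, 0.1 mM ADP, 7 mM MgCl2, pH 7.2, one hour at room temperature; luminescent ATP detection.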

COc1cc(C(=O)OCCCN2CCCN(CCCOC(=O)c3cc(OC)c(OC)c(OC)c3)CC2)cc(OC)c1OC
active: Potency [1] 10 µM | Potency [2] 0.316 µM | Potency [3] 4.47 µM
inactive: outcome [4]

CCNC(=O)N1CCN(CCCC(c2ccc(F)cc2)c2ccc(F)cc2)CC1
active: Potency [3] 17.8 µM
inactive: outcome [5] | outcome [4]

NC(=O)N1c2ccccc2C=Cc2ccccc21
inactive: activation [6] -7.9% and -9.09% and -6.88% | outcome [5] | outcome [7] | outcome [8] | outcome [9] | outcome [10] | outcome [11] | outcome [4] | outcome [12] | Potency [13] | Potency [14] | outcome [15] | outcome [16] | Potency [17]

c1cnc(N2CCN(Cc3ccc4c(c3)OCO4)CC2)nc1
inactive: outcome [5] | Potency [18] | outcome [4]
active: Potency [2] 14.1 µM

CN1CCN(C2=Nc3ccccc3Oc3ccc(Cl)cc32)CC1
active: Potency [2] 0.282 µM | Potency [3] 3.16 µM
inactive: outcome [5] | outcome [8] | Potency [18] | outcome [4]
